PubChem BioAssay (NCI)
This is part of a sample that, as a whole, favours compounds with a hit. Of some 79,000 tested, about 15% had one in any assay. Active and inactive are the calls of the source. Cut-off read from the data, not from the text of the source: active = growth inhibition above about 70%; inactive = the rest.

Assays:
[1] = NCI Yeast Anticancer Drug Screen. Data for the rad52 strain (AID 147);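 note: 0% = growth of vehicle-treated control cultures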; conditions: S. cerevisiae rad52 mutant growth inhibition, active compounds read high
Outline: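 Here a repair-compromised yeast strain receives each compound; its growth is then quantified and normalised to vehicle-only controls.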

[2] = NCI Yeast Anticancer Drug Screen. Data for the wt1 strain (AID 149);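 note: 0% = growth of vehicle-treated wt1 cultures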; conditions: S. cerevisiae wt1 strain (SPY 50644) growth inhibition, active compounds read high
Outline: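 Growth inhibition read against vehicle controls after compound exposure of the wt1 yeast strain.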

[3] = NCI Yeast Anticancer Drug Screen. Data for the rad50EPP+ strain (AID 151);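 note: 0% = growth of vehicle-treated control cultures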; conditions: S. cerevisiae rad50 mutant strain, active compounds read high
Outline: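 Read-out is yeast growth inhibition relative to vehicle; cells used were the rad50EPP+ strain.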

[4] = NCI Yeast Anticancer Drug Screen. Data for the mgt1 strain (AID 153); conditions: S. cerevisiae mgt1 mutant growth inhibition, active compounds read high
Outline: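 Measured: inhibition of mgt1 yeast growth by compound, normalized to vehicle-treated cultures.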

[5] = NCI Yeast Anticancer Drug Screen. Data for the rad50 strain (AID 155);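 note: 0% = growth of vehicle-only cultures of the same strain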; conditions: S. cerevisiae rad50 strain growth inhibition, active compounds read high
Outline: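 Readout: growth inhibition relative to vehicle-treated cultures. Compound exposure was carried out in a genetically defined yeast strain deficient in DNA damage repair.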

[6] = NCI Yeast Anticancer Drug Screen. Data for the mec2-1 strain (AID 157); conditions: S. cerevisiae mec2-1 strain, active compounds read high
Outline: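 Using mec2-1 yeast: add compound, measure growth, express inhibition versus vehicle-treated cultures.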

[7] = NCI Yeast Anticancer Drug Screen. Data for the rad14 strain (AID 159);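 note: 0% = growth of vehicle-treated control cultures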; conditions: S. cerevisiae rad14 strain growth inhibition, active compounds read high
Outline: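 Growth inhibition vs vehicle controls; genetically altered yeast strain (DNA damage repair defect) treated with test compounds.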

[8] = NCI Yeast Anticancer Drug Screen. Data for the sgs1 mgt1 strain (AID 161);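 note: 0% = growth of cultures given vehicle only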; conditions: S. cerevisiae sgs1 mgt1 strain, active compounds read high
Outline: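 Yeast cells carrying a defined DNA-repair defect were exposed to test compounds. Growth inhibition was measured relative to vehicle-treated controls.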

[9] = NCI Yeast Anticancer Drug Screen. Data for the CLN2oe strain (AID 163);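 note: 0% = growth of vehicle-only control cultures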; conditions: S. cerevisiae CLN2oe strain, active compounds read high
Outline: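 Whole-cell yeast growth assay. A strain engineered for altered cell-cycle control received compound, and inhibition relative to vehicle-treated cultures was recorded.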

[10] = NCI Yeast Anticancer Drug Screen. Data for the cln2 rad14 strain (AID 165);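 note: 0% = growth equal to vehicle treated cultures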; conditions: S. cerevisiae cln2 rad14 strain, active compounds read high
Outline: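 Yeast strain cln2 rad14, bearing defects in cell cycle control and DNA repair, serves as the test system; values reflect growth inhibition compared with vehicle.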

[11] = NCI Yeast Anticancer Drug Screen. Data for the bub3 strain (AID 167); conditions: S. cerevisiae bub3 mutant strain, active compounds read high
Outline: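 Readout: yeast growth inhibition, expressed relative to vehicle-only wells. The test organism is a mutant strain from a panel with lesions in DNA repair or checkpoint genes.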

[12] = NCI Yeast Anticancer Drug Screen. Data for the wt2 strain (AID 169);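 note: 0% = growth of vehicle-treated yeast cultures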; conditions: S. cerevisiae wt2 strain growth inhibition, active compounds read high
Outline: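 Treated yeast vs. vehicle-treated yeast: growth inhibition determined.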

[13] = NCI Yeast Anticancer Drug Screen. Data for the mlh1 strain (AID 171);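 note: 0% = growth of vehicle-treated control cultures of the same strain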; conditions: S. cerevisiae mlh1 strain growth inhibition, active compounds read high
Outline: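 A yeast strain with a defined genetic lesion serves as the test organism. Cultures receive compound or vehicle, and growth is measured.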

[14] = NCI Yeast Anticancer Drug Screen. Data for the sgs1 strain (AID 173);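 note: 0% = growth of vehicle-only control cultures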; conditions: S. cerevisiae sgs1 mutant, active compounds read high
Outline: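 A genetically defined yeast mutant is incubated with the test compound, and its growth is compared to that of the same strain given vehicle.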

[15] = NCI Yeast Anticancer Drug Screen. Data for the mlh1 rad18 strain (AID 175); conditions: S. cerevisiae mlh1 rad18 strain growth inhibition, active compounds read high
Outline: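 Steps: expose repair-defective yeast to compound; measure growth; express inhibition against vehicle-treated controls.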

[16] = NCI Yeast Anticancer Drug Screen. Data for the rad18 strain (AID 177); conditions: S. cerevisiae rad18 mutant growth inhibition, active compounds read high
Outline: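 Measured value is growth inhibition of a yeast strain bearing a DNA repair alteration, referenced to vehicle-treated cells.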

[17] = at 5.0 µM (retest, dose inferred, filed as 0.5)
[18] = at 50.0 µM (retest, dose inferred, filed as 5.0)

Measured: growth inhibition

Cc1cccc2c(NCCCN(C)C)c3c([N+](=O)[O-])ccc(C)c3nc12
inactive: [2]; at 1.2 µM 5% | [2]; at 3.7 µM 13% | [2]; at 11.0 µM 39% | [3]; at 1.2 µM 29% | [3]; at 3.7 µM 55% | [4]; at 1.2 µM 8% | [4]; at 3.7 µM 20% | [4]; at 11.0 µM 69% | [5]; at 1.2 µM 54% | [5]; [17] 1% | [6]; at 1.2 µM 22% | [6]; at 3.7 µM 61% | [6]; [17] -2% | [6]; [18] 11% | [8]; [17] 12% | [8]; [18] 46% | [9]; at 1.2 µM -2% | [9]; at 3.7 µM 9% | [9]; at 11.0 µM 41% | [10]; [17] 49% | [11]; at 1.2 µM -8% | [11]; at 3.7 µM -6% | [11]; [17] -24% | [11]; at 11.0 µM 16% | [12]; at 1.2 µM 4% | [12]; at 3.7 µM 15% | [12]; at 11.0 µM 49% | [13]; at 1.2 µM 8% | [13]; at 3.7 µM 18% | [13]; at 11.0 µM 63% | [15]; [17] 12% | [15]; [18] 61%
active: [1]; at 1.2 µM 76% | [1]; at 3.7 µM 91% | [1]; at 11.0 µM 94% | [1]; at 33.0 µM 97% | [1]; at 100.0 µM 97% | [2]; at 33.0 µM 95% | [2]; at 100.0 µM 97% | [3]; at 11.0 µM 85% | [3]; at 33.0 µM 94% | [3]; at 100.0 µM 95% | [4]; at 33.0 µM 98% | [4]; at 100.0 µM 98% | [5]; at 3.7 µM 79% | [5]; at 11.0 µM 92% | [5]; at 33.0 µM 94% | [5]; [18] 78% | [5]; at 50.0 µM 97.8% | [5]; at 100.0 µM 96% | [6]; at 11.0 µM 96% | [6]; at 33.0 µM 98% | [6]; at 50.0 µM 96.9% | [6]; at 100.0 µM 98% | [7]; at 1.2 µM 98% | [7]; at 3.7 µM 98% | [7]; at 11.0 µM 99% | [7]; at 33.0 µM 99% | [7]; at 100.0 µM 98% | [8]; at 50.0 µM 96.8% | [9]; at 33.0 µM 88% | [9]; at 100.0 µM 96% | [10]; [18] 95% | [10]; at 50.0 µM 91% | [11]; at 33.0 µM 90% | [11]; [18] 97% | [11]; at 50.0 µM 72.2% | [11]; at 100.0 µM 96% | [12]; at 33.0 µM 95% | [12]; at 100.0 µM 97% | [13]; at 33.0 µM 97% | [13]; at 100.0 µM 98% | [14]; at 1.2 µM 85% | [14]; at 3.7 µM 92% | [14]; at 11.0 µM 95% | [14]; at 33.0 µM 98% | [14]; at 100.0 µM 98% | [15]; at 50.0 µM 97.1% | [16]; at 1.2 µM 96% | [16]; at 3.7 µM 96% | [16]; at 11.0 µM 96% | [16]; at 33.0 µM 96% | [16]; at 100.0 µM 96%

CC(C)N(CCCNc1c2ccccc2nc2cccc([N+](=O)[O-])c12)C(C)C
active: [1]; at 3.7 µM 87% | [1]; at 11.0 µM 95% | [1]; at 33.0 µM 97% | [1]; at 100.0 µM 98% | [2]; at 33.0 µM 94% | [2]; at 100.0 µM 98% | [3]; at 3.7 µM 86% | [3]; at 11.0 µM 93% | [3]; at 33.0 µM 95% | [3]; at 100.0 µM 96% | [4]; at 33.0 µM 97% | [4]; at 100.0 µM 99% | [5]; at 3.7 µM 82% | [5]; [17] 86% | [5]; at 11.0 µM 92% | [5]; at 33.0 µM 94% | [5]; [18] 98% | [5]; at 50.0 µM 92.8% | [5]; at 100.0 µM 97% | [6]; at 3.7 µM 76% | [6]; [17] 88% | [6]; at 11.0 µM 97% | [6]; at 33.0 µM 98% | [6]; [18] 99% | [6]; at 50.0 µM 94.5% | [6]; at 100.0 µM 99% | [7]; at 1.2 µM 93% | [7]; at 3.7 µM 98% | [7]; at 11.0 µM 99% | [7]; at 33.0 µM 99% | [7]; at 100.0 µM 99% | [8]; [17] 91% | [8]; [18] 98% | [8]; at 50.0 µM 94.5% | [9]; at 33.0 µM 91% | [9]; at 100.0 µM 96% | [10]; [17] 97% | [10]; [18] 98% | [10]; at 50.0 µM 95.7% | [11]; at 33.0 µM 90% | [11]; [18] 97% | [11]; at 100.0 µM 98% | [12]; at 33.0 µM 96% | [12]; at 100.0 µM 98% | [13]; at 11.0 µM 72% | [13]; at 33.0 µM 96% | [13]; at 100.0 µM 98% | [14]; at 1.2 µM 80% | [14]; at 3.7 µM 91% | [14]; at 11.0 µM 95% | [14]; at 33.0 µM 97% | [14]; at 100.0 µM 98% | [15]; [17] 93% | [15]; [18] 98% | [15]; at 50.0 µM 95.9% | [16]; at 1.2 µM 95% | [16]; at 3.7 µM 95% | [16]; at 11.0 µM 95% | [16]; at 33.0 µM 95% | [16]; at 100.0 µM 98%
inactive: [1]; at 1.2 µM 51% | [2]; at 1.2 µM 0% | [2]; at 3.7 µM 5% | [2]; at 11.0 µM 43% | [3]; at 1.2 µM 52% | [4]; at 1.2 µM -1% | [4]; at 3.7 µM 8% | [4]; at 11.0 µM 67% | [5]; at 1.2 µM 42% | [6]; at 1.2 µM 12% | [9]; at 1.2 µM -9% | [9]; at 3.7 µM -12% | [9]; at 11.0 µM 51% | [11]; at 1.2 µM -20% | [11]; at 3.7 µM -18% | [11]; [17] -10% | [11]; at 11.0 µM 17% | [11]; at 50.0 µM 33.5% | [12]; at 1.2 µM 1% | [12]; at 3.7 µM 14% | [12]; at 11.0 µM 68% | [13]; at 1.2 µM 6% | [13]; at 3.7 µM 14%
